According to PubChem BioAssay (NCI):
Compounds without any hit were thinned out: in the full panel of roughly 83,000, 20% have a hit.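 Growth was measured after 48 h exposure to one concentration of compound in 96-well plates. Values under 10 count as active.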 Calls of active or inactive are those of the source.

Assays:
Test in all cases: NCI-60 one-dose screen, 48 h (100 = growth as untreated, 0 = no growth, -100 = all killed)
Details in all cases: 10 µM unless noted
HCT-15 colon = test system: HCT-15 colon
HT29 colon = test system: HT29 colon
SNB-19 CNS = test system: SNB-19 CNS
U251 CNS = test system: U251 CNS
PC-3 prostate = test system: PC-3 prostate
SK-MEL-5 melanoma = test system: SK-MEL-5 melanoma
UACC-62 melanoma = test system: UACC-62 melanoma
LOX IMVI melanoma = test system: LOX IMVI melanoma
SK-MEL-28 melanoma = test system: SK-MEL-28 melanoma
SK-MEL-2 melanoma = test system: SK-MEL-2 melanoma
EKVX NSCLC = test system: EKVX NSCLC
UO-31 renal = test system: UO-31 renal
TK-10 renal = test system: TK-10 renal
ACHN renal = test system: ACHN renal
CAKI-1 renal = test system: CAKI-1 renal
A498 renal = test system: A498 renal
CCRF-CEM leukemia = test system: CCRF-CEM leukemia
MOLT-4 leukemia = test system: MOLT-4 leukemia
SN12C renal = test system: SN12C renal
SNB-75 CNS = test system: SNB-75 CNS

Measured: growth

CCOC(=O)CSc1nc2sc3c(c2c(=O)n1-c1ccccc1)CCCCC3
inactive: HCT-15 colon 104% | HT29 colon 102% | SNB-19 CNS 89.2% | U251 CNS 93.4% | PC-3 prostate 109% | SK-MEL-5 melanoma 97.6% | UACC-62 melanoma 99.5% | LOX IMVI melanoma 101% | SK-MEL-28 melanoma 112% | SK-MEL-2 melanoma 103% | EKVX NSCLC 103% | UO-31 renal 84.1% | TK-10 renal 102% | ACHN renal 102% | CAKI-1 renal 102% | A498 renal 105% | CCRF-CEM leukemia 97% | MOLT-4 leukemia 102%

CCOc1ccccc1NC(=O)CCC(=O)OC
inactive: HCT-15 colon 105% | HT29 colon 89.7% | SNB-19 CNS 111% | U251 CNS 105% | PC-3 prostate 93.5% | SK-MEL-5 melanoma 99.7% | UACC-62 melanoma 106% | LOX IMVI melanoma 102% | SK-MEL-28 melanoma 101% | SK-MEL-2 melanoma 121% | EKVX NSCLC 94.3% | SN12C renal 108% | UO-31 renal 81.8% | TK-10 renal 98.7% | ACHN renal 106% | CAKI-1 renal 92.4% | A498 renal 100% | CCRF-CEM leukemia 108% | MOLT-4 leukemia 94.8%

CCCC[N+]1(C)CCN=C1Cc1ccccc1 (stereo not drawn)
inactive: HCT-15 colon 103% | HT29 colon 89.3% | SNB-19 CNS 104% | U251 CNS 95.8% | PC-3 prostate 87.2% | SK-MEL-5 melanoma 97.8% | UACC-62 melanoma 96.7% | LOX IMVI melanoma 99.8% | SK-MEL-28 melanoma 110% | EKVX NSCLC 96.6% | SN12C renal 94.4% | UO-31 renal 95.5% | TK-10 renal 91.5% | ACHN renal 112% | CAKI-1 renal 95.8% | A498 renal 97.2% | CCRF-CEM leukemia 83.5% | MOLT-4 leukemia 94.6%

Cc1ccc(NC(=O)c2ccc(Nc3ncnc4c3cnn4-c3cccc(F)c3)cc2)cc1
inactive: HCT-15 colon 100% | HT29 colon 98.8% | SNB-19 CNS 94.2% | U251 CNS 102% | PC-3 prostate 100% | SK-MEL-5 melanoma 99.8% | UACC-62 melanoma 90.7% | LOX IMVI melanoma 92.8% | SK-MEL-28 melanoma 106% | SK-MEL-2 melanoma 104% | EKVX NSCLC 102% | SN12C renal 96.2% | UO-31 renal 90.8% | TK-10 renal 105% | ACHN renal 98.4% | CAKI-1 renal 90.7% | A498 renal 80.7% | CCRF-CEM leukemia 95.5% | MOLT-4 leukemia 96.3%

O=c1ccc2nc(-c3ccccc3)nn(-c3ccccn3)c-2c1
inactive: HCT-15 colon 33.9% | SNB-19 CNS 102% | U251 CNS 94.4% | PC-3 prostate 83.5% | SK-MEL-5 melanoma 76.6% | UACC-62 melanoma 93.4% | LOX IMVI melanoma 49.6% | SK-MEL-28 melanoma 87.2% | SK-MEL-2 melanoma 96.8% | EKVX NSCLC 109% | SN12C renal 93.1% | UO-31 renal 20.5% | CAKI-1 renal 77.4% | A498 renal 88.2%
active: HT29 colon -46.5% | TK-10 renal -83.4% | ACHN renal -91.9% | CCRF-CEM leukemia 1.08% | MOLT-4 leukemia -10.6%

N#C/C(=C/C=C/c1ccccc1)S(=O)c1ccccc1 (stereo not drawn)
inactive: SNB-75 CNS 20.8%
active: HCT-15 colon -9.4% | HT29 colon -6% | SNB-19 CNS -5.13% | U251 CNS -81.5% | PC-3 prostate -34.1% | SK-MEL-5 melanoma -84.7% | UACC-62 melanoma -57% | LOX IMVI melanoma -80.7% | SK-MEL-28 melanoma -67.9% | EKVX NSCLC -6.51% | SN12C renal -52.5% | TK-10 renal -89.8% | ACHN renal -74.4% | CAKI-1 renal -25.6% | A498 renal -68.4% | CCRF-CEM leukemia -5.68% | MOLT-4 leukemia -1.2%

CN1CCN(CCCNC(=O)c2c3c(n4ccccc24)C(=O)c2ncccc2C3=O)CC1
inactive: SK-MEL-28 melanoma 61.5% | EKVX NSCLC 24% | UO-31 renal 32.2% | TK-10 renal 56.7% | CAKI-1 renal 75.4% | A498 renal 45.8%
active: HT29 colon 0.534% | SNB-75 CNS -4.64% | SNB-19 CNS -4.84% | U251 CNS -15.7% | PC-3 prostate -1.89% | SK-MEL-5 melanoma -96% | UACC-62 melanoma -23.7% | LOX IMVI melanoma -31.7% | SK-MEL-2 melanoma 9.41% | SN12C renal -48.5% | ACHN renal 7.62% | CCRF-CEM leukemia -11.5% | MOLT-4 leukemia -35.1%

O=[N+]([O-])c1ccc(N/N=C\c2cc(Cl)ccc2O)nc1
active: SK-MEL-5 melanoma 4.09% | UO-31 renal 8.96% | CAKI-1 renal -14.1%
inactive: HT29 colon 50.9% | SNB-75 CNS 70.1% | SNB-19 CNS 44.8% | U251 CNS 33% | PC-3 prostate 24.5% | UACC-62 melanoma 11.2% | LOX IMVI melanoma 22.6% | SK-MEL-28 melanoma 55.3% | SK-MEL-2 melanoma 44.3% | EKVX NSCLC 31% | SN12C renal 39.3% | TK-10 renal 107% | ACHN renal 17.6% | A498 renal 106% | CCRF-CEM leukemia 19.1% | MOLT-4 leukemia 13.8%

CCOC(=O)c1c(Nc2nc3ccccc3s2)sc2c1CCC(=O)C2
inactive: HT29 colon 55.4% | SNB-75 CNS 74.8% | SNB-19 CNS 45.8% | U251 CNS 20.5% | PC-3 prostate 22.2% | SK-MEL-5 melanoma 61.2% | UACC-62 melanoma 43.1% | LOX IMVI melanoma 40.1% | SK-MEL-28 melanoma 108% | SK-MEL-2 melanoma 103% | EKVX NSCLC 42.8% | SN12C renal 36.8% | UO-31 renal 52.7% | TK-10 renal 29.1% | ACHN renal 29.9% | CAKI-1 renal 42.8% | A498 renal 59.1% | CCRF-CEM leukemia 16.9% | MOLT-4 leukemia 20.8%
